# Data from paper PMC4336329 (PLoS ONE, 2015).
# The campaign covered roughly 310,000 compounds. About 2,200 (0.71%) showed an effect of 50% or more. The effect is printed as a negative number. Shown is part of a subset that was picked to be rich in strong results.
# Target: human ether-à-go-go-related gene (hERG) potassium channel (human, UniProt Q12809)
# Assay: primary screen, population patch clamp on CHO cells stably expressing hERG; higher = less effect of the substance
# Chain of human ether-à-go-go-related gene (hERG) potassium channel (Q12809 whole entry, looked up): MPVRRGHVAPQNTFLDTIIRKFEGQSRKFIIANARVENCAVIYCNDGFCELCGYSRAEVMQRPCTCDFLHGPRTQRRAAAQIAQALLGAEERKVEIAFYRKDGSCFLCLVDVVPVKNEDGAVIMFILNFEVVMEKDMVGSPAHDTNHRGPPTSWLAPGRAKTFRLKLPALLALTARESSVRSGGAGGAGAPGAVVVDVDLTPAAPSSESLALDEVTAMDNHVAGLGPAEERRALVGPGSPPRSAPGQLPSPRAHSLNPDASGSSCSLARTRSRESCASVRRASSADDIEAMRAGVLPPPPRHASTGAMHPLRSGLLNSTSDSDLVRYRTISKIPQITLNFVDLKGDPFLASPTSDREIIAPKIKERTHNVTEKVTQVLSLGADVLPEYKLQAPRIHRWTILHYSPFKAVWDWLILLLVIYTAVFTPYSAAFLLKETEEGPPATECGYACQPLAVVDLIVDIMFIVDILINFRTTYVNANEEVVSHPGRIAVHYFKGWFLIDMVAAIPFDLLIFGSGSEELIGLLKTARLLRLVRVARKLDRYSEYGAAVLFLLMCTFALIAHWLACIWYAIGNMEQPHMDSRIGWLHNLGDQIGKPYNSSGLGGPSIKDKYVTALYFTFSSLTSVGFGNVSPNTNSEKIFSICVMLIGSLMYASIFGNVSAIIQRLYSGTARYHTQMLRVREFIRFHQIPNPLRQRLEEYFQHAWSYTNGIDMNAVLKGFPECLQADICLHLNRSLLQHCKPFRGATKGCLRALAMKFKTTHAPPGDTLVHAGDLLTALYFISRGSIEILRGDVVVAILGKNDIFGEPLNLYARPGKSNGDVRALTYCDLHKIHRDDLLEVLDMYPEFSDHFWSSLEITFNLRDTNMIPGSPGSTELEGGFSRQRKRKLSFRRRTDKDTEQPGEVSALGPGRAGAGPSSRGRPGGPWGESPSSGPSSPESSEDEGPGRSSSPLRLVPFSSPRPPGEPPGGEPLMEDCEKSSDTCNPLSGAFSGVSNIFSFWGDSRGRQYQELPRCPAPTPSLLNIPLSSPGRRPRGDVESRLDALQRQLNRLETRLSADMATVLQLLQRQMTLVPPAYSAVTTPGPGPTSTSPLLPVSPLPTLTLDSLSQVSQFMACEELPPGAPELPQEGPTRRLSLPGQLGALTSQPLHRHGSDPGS
row,SMILES,"hERG current change (%, negative = inhibition) at 1uM"
1,CC(C)CCn1c(CN2CCN(Cc3ccccc3)CC2)nc2c1c(=O)[nH]c(=O)n2C,-2.51%
2,CCN(Cc1ccncc1)C(=O)c1cc(COc2c(C)cccc2C)on1,-63.1%
3,O=C(NCc1cccs1)c1ccccc1,7.23%
4,CCOC(=O)C1(CCCc2ccccc2)CCN(C(=O)COC)CC1,10.5%
5,O=C(O)c1ccc2c(c1)OCCOCCOCCOCCOCCO2,-12.4%
6,O=C(Cn1nc(Br)nc1Br)c1ccccc1,10.2%
7,Cn1c(SCc2ccc3c(c2)OCO3)nnc1-c1ccccc1,10.4%
8,C#CC[N+]1(CC#Cc2ccc(C)cc2)CCCCC1.[Br-],2.2%
9,Cc1cccc(-n2nc([N+](=O)[O-])c(=NC3CCN(Cc4ccccc4)CC3)n2O)c1,-55.4%
10,C=CCn1c(O)c(C(C)=NCCN2CCCCC2)c(=O)[nH]c1=O,8.8%
11,Cl.NS(=O)(=O)c1ccc(CCNCc2cc(Cl)ccc2OCc2ccccc2)cc1,-59.3%
12,CCOC(=O)c1cnc2c(C(=O)OC)cccc2c1NCCN1CCOCC1,-47.1%
13,Cc1ccc(Cn2nnnc2CN2CCC(c3nc4ccc(Cl)cc4[nH]3)CC2)cc1,4.97%
14,C/C(N)=C(/C#N)C(=O)CSc1nc2ccc(C)cc2[nH]1,11%
15,CCN(CC)CCN(C(=O)C1=COCCO1)c1nc2cc3c(cc2s1)OCO3.Cl,-63.3%
16,CC(=O)Nc1sc2c(c1C#N)CCC(C)C2 (centres unmarked),11.7%
17,CCCCS(=O)(=O)N1CCC(C(=O)Oc2ccc(Cl)cc2)CC1,17.9%
18,COc1cccc(NC(=O)CN2C(=O)COc3ccc(Cl)cc32)c1,8.19%
19,Cc1ccc2[nH]c(=O)c(CN(Cc3nnnn3Cc3ccccc3)C3CCCC3)cc2c1,11.9%
20,OCCC1CN(Cc2ccc(Oc3ncccn3)cc2)CCN1Cc1ccc(F)c(F)c1 (centres unmarked),8.89%
21,O=C(CSCc1cccc(CSCC(=O)Nc2ccc3ccccc3c2)n1)Nc1ccc2ccccc2c1,8.91%
22,CCOc1ccc(CCNC(=O)CCc2nnc3ccc(N4CCOCC4)nn23)cc1OCC,7.73%

row,SMILES,"hERG current change (%, negative = inhibition) at 1uM"
1,COc1cc2cc(C(c3nnnn3C(C)(C)C)N3CCc4ccccc4C3)c(=O)[nH]c2cc1OC (centres unmarked),-3.88%
2,O=C(O)C1C2C=CC(C2)C1C(=O)NCc1ccoc1 (centres unmarked),14.3%
3,COc1ccc(Nc2nnc(Cc3ccncc3)c3ccccc23)c(OC)c1,-66.6%
4,Cc1cccn2c(=O)c3cc(C(=O)NCc4ccco4)c(=N)n(CCc4ccccc4)c3nc12,-82.2%
5,COc1ccc(OC)c(CN2CCN(CC(=O)Nc3ccccc3C(=O)NC3CC3)CC2)c1,-87.6%
6,COc1ccc(CCNc2nc(-c3cccnc3)cs2)cc1OC,23.6%
7,COc1ccc(CNC(=O)c2cc3c(=O)n4cccc(C)c4nc3n(CC3CCCO3)c2=N)cc1 (centres unmarked),-83.8%
8,CCCCOC(=O)c1ccc(NC(=O)/C=C/c2cccs2)cc1,1.76%
9,CC1(c2ccc([N+](=O)[O-])cc2)Nc2ccccc2S1 (centres unmarked),10.9%
10,Cn1c(=O)[nH]c(=O)c2c1nc(SCC(N)=O)n2Cc1cccc(Br)c1,4.47%
11,COc1ccccc1/C=c1\sc2nc(-c3ccco3)nn2c1=O,17.5%
12,O=C(NNC(=S)Nc1ccccc1)c1ccc(O)cc1,15.2%
13,Cc1ccc2nc(-c3ccccc3)nc(SC(C)C(=O)NCc3cccs3)c2c1 (centres unmarked),16.6%
14,C=CCN(CC=C)C(=O)C1CCN(S(=O)(=O)c2ccc(-n3cnnn3)cc2)CC1,-13.1%
15,O=C(/C=C/c1ccc(F)cc1)NC(=S)Nc1ccccc1O,13.6%
16,CN1C(=O)N(c2nnc(C(C)(C)C)s2)C(=O)C1c1ccccc1 (centres unmarked),14.2%
17,CCOc1ccc(CN2CCN(CC3CC3)CC2CCO)cc1 (centres unmarked),-20.7%
18,CCOCCCNC(=O)c1cn(CC)c2ccc(S(=O)(=O)N(C)C3CCCCC3)cc2c1=O,11.3%
19,CCOC(=O)c1cc(-c2ccc(Cl)cc2)nc2c1c(C)nn2CCC#N,10.9%
20,CC(=O)Nc1cccc(NC(=O)CSc2ncc(C(=O)Nc3ccc(F)cc3)c(=O)n2C)c1,-3.89%
21,COc1ccc(CN2CCN(Cc3ccccc3C(F)(F)F)CC2)c(OC)c1.O=C(O)C(=O)O,-39.5%
22,Cc1nc2ccccc2n1C1CCN(CC(=O)NCc2ccc(F)cc2)CC1,-23.3%

row,SMILES,"hERG current change (%, negative = inhibition) at 1uM"
1,COc1ccc(NC(=O)CN2CCN(CC(=O)Nc3ccc(OC)c(OC)c3)CC2)cc1,-66.1%
2,CC(=O)Nc1ccc(NC(=O)COc2ccc(S(=O)(=O)NC(C)c3ccccc3)cc2)cc1 (centres unmarked),17.5%
3,CCN1C(=O)C(CC(=O)Nc2ccc(F)cc2)N(CCCN2CCN(c3ccc(F)cc3)CC2)C1=S (centres unmarked),0.806%
4,CC(=O)Nc1ccc(S(=O)(=O)N2CCN(c3cc(C)nc4ncnn34)CC2)cc1,-9.05%
5,COc1nc(-c2ccccc2)ccc1-c1noc(-c2cccs2)n1,0.091%
6,Cc1ccc(NC(=O)CSc2nnc(-c3cccnc3)n2-c2ccc(C)cc2)cc1,2.22%
7,COc1ccc(OC(=O)NCCc2ccccc2)cc1,12.2%
8,Cc1ccc(C)c(-n2c(SCC(=O)Nc3nonc3C)nnc2-c2ccoc2C)c1,9.3%
9,O=C(CCS(=O)(=O)c1ccc(Br)cc1)N1CCN(c2ccccc2Cl)CC1,2.11%
10,COCCn1c(=N)c(C(=O)NCCc2ccc(OC)cc2)cc2c(=O)n3cccc(C)c3nc21,-95.4%
11,COc1ccc(Cc2nc3c4c(ncn3n2)Oc2ccc3ccccc3c2C4c2ccc(OC)c(OC)c2)cc1 (centres unmarked),5.71%
12,O=C(NCCCN1CCOCC1)c1sc2cc(Cl)ccc2c1Cl,6.47%
13,O=C(O)c1ccc(S(=O)(=O)N2CCC3(CC2)CC(=O)c2ccccc2O3)cc1,10.5%
14,CCOc1ccccc1NC(=S)N(CCCN1CCOCC1)Cc1cn(C)c2ccccc12,5.62%
15,COc1cccc(/C=C/C(=O)OCC(=O)Nc2cc(C(F)(F)F)ccc2Cl)c1,8.68%
16,CC(=O)Oc1c(C)c2c3c(c1OC(C)=O)[C@@H](C)CC[C@@H]3[C@@H](C)C[C@H]2C=C(C)C,11.1%
17,O=C(NCCc1nc2ccccc2[nH]1)/C(=C/c1ccc2c(c1)OCO2)NC(=O)c1ccc(Cl)cc1Cl,-73.9%
18,Cc1ccccc1N=C/C=C1\N(C)c2ccccc2C1(C)C,-51.2%
19,CCN(CC)c1ccc(CN2CCC(C(=O)NCc3ccc(C)cc3)CC2)cc1.O=C(O)C(=O)O,-13.2%
20,O=C(c1ccco1)N1CCN(C(=O)c2ccc(-c3ccc(Cl)cc3)o2)CC1,-67.5%
21,CCCCn1c(=NC(=O)c2ccco2)c(C(=O)OCC)cc2c(=O)n3cccc(C)c3nc21,-16.5%
22,N#Cc1ccc(C2=CC(=O)C[C@H](c3ccc(Cl)cc3)C2)cc1,-51.9%

row,SMILES,"hERG current change (%, negative = inhibition) at 1uM"
1,Cc1cc(=O)nc2c3ccccc3n(CC(=O)NCCCN3CCCC3=O)n12,10.4%
2,COc1ccc(CCC(C)NCc2cccc(Br)c2)cc1 (centres unmarked),-32.1%
3,CS(=O)(=O)c1ccc(-n2nnc3ccccc32)c([N+](=O)[O-])c1,10.8%
4,CC(C)(C)c1ccc(CN2C(=O)c3ccccc3S2(=O)=O)cc1,15.7%
5,Cc1ccc(C(=O)N(C)Cc2ccc(N3CCOCC3)cc2)cc1S(=O)(=O)NCc1ccccc1,1.2%
6,COc1ccccc1Nc1nc(N)nc(CN2CCCCCC2)n1,-32.2%
7,COc1cccc(NC(=O)CN2CCN(c3ccc(F)cc3)CC2)c1,2.77%
8,N=c1c(C(=O)NCc2ccco2)cc2c(=O)n3ccccc3nc2n1Cc1ccccc1,-81.6%
9,O=C(O)Cn1nc2c3c(cccc3c1=O)-c1ccccc1-2,8.49%
10,Cc1ccc(-c2nnc3ccc(SCC(=O)NCc4ccco4)nn23)cc1,4.96%
11,COc1ccc(Nc2ncnc3ccccc23)c(OC)c1.Cl,-0.118%
12,CCOC(=O)C1(CCOc2ccccc2)CCN(Cc2cc(OC)c(O)c(OC)c2)CC1,-66.6%
13,CC(C)CC(=O)OCC(=O)Nc1ccccc1Sc1ccccc1,11.1%
14,CCN1CCc2c(C#N)c(N3CCCCC3)nc(N3CCOCC3)c2C1,12.1%
15,COc1ccc(-n2nc(C(=O)NCC(=O)N3CCCCC3)c3ccccc3c2=O)c(OC)c1,15.2%
16,CC(=O)n1cc(/C=N/NC(=O)c2cccc(O)c2)c2ccccc21,13.7%
17,Cc1ccc2c(c1)N(C(=O)CCC(=O)NCCCN1CCOCC1)CC(C)O2 (centres unmarked),-1.87%
18,C=CCNC(=O)/C(=C\c1ccc([N+](=O)[O-])cc1)NC(C)=O,8.68%
19,COc1ccc(CC(=O)Oc2cc(C)[nH]c(=O)c2[N+](=O)[O-])cc1,4.19%
20,O=C(CN1CCN(S(=O)(=O)c2ccc(Br)cc2)CC1)N/N=C/c1cccnc1,-1.72%
